Where “and” joins values, the source holds several entries; their conditions need not be identical. Identical values can stand only once. About 83,000 compounds went through this panel and 20% of them were active in at least one assay; those are over-represented in the sample as a whole.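 48-hour exposure, single concentration, 96-well plates; percent growth endpoint where 0 means no net growth. Active: below 10.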 Unmarked numbers belong to inactive results. Calls of active or inactive are those of the source.
Assays:
Assay in all cases: NCI-60 one-dose screen, 48 h (100 = growth as untreated, 0 = no growth, -100 = all killed)
Conditions in all cases: 10 µM unless noted
HCT-15 colon = system: HCT-15 colon
HT29 colon = system: HT29 colon
SNB-75 CNS = system: SNB-75 CNS
SNB-19 CNS = system: SNB-19 CNS
U251 CNS = system: U251 CNS
PC-3 prostate = system: PC-3 prostate
SK-MEL-5 melanoma = system: SK-MEL-5 melanoma
UACC-62 melanoma = system: UACC-62 melanoma
LOX IMVI melanoma = system: LOX IMVI melanoma
SK-MEL-28 melanoma = system: SK-MEL-28 melanoma

Row | SMILES | growth (HCT-15 colon) | growth (HT29 colon) | growth (SNB-75 CNS) | growth (SNB-19 CNS) | growth (U251 CNS) | growth (PC-3 prostate) | growth (SK-MEL-5 melanoma) | growth (UACC-62 melanoma) | growth (LOX IMVI melanoma) | growth (SK-MEL-28 melanoma)
1 | O=C(Cc1ccccc1)NC(O)C(Cl)(Cl)Cl (stereo not given) | 118% | 99.3% | 86.1% | 95% | 99.9% | 106% | 105% | 97.9% | 101% | 110%
2 | CC1(C)C2CCC1(CS(=O)(=O)O)C(=O)C2 (stereo not given) | 91.7% and 104% | 98.2% and 108% | 95% and 82.9% | 101% and 109% | 90.8% and 101% | 94.6% and 94.5% | 105% and 115% | 88.3% and 93.2% | 77.1% and 100% | 109% and 126%
3 | O=C1NC(=O)C(=Cc2ccccc2)C(=O)N1 | 98.6% and 106% | 105% and 99% | 105% and 96.5% | 106% | 97.4% and 92.2% | 81% and 96.2% | 109% and 100% | 90.3% and 105% | 94% and 97.1% | 104% and 115%
4 | C/C(=C\c1ccn(-c2ccc(N)cc2F)n1)[C@@H]1C[C@@H]2O[C@]2(C)CCC[C@H](C)[C@H](O)[C@@H](C)C(=O)C(C)(C)[C@@H](O)CC(=O)O1 | 14% | 13.1% | -6.93% (active) | 26% | 18.9% | 17% | 8.85% (active) | 11.6% | 27.3% | 54.5%
5 | COC(=O)C1=CO[C@@H](C)[C@@H]2CN3CCc4c([nH]c5cc(OC)ccc45)[C@@H]3C[C@H]12 | 97.6% | 103% | 76.9% | 95.2% | 103% | 93.9% | 98.2% | 78.3% | 94.6% | 114%
6 | N#Cc1ccc(Cl)cc1 | 110% | 84.4% | 101% | 108% | 105% | 129% | 106% | 104% | 106% | 117%
7 | O=C(O)c1ccccc1N(CCO)CCCl | 87% | 115% | 81.3% | 98.8% | 94.5% | 87.6% | 101% | 94% | 86.6% | 100%
8 | NC(=O)c1c(Br)c(Br)c(Br)c(Br)c1C(=O)O (tested in a mixture with another compound) | 92.8% and 106% | 106% and 103% | 115% and 95.8% | 96.6% and 104% | 95.4% and 96.2% | 90.8% and 86.6% | 95.2% and 101% | 83.7% and 104% | 31.8% and 101% | 110% and 108%
9 | CO[C@H]1[C@H](O[C@@H]2C[C@@H]3C/C=C/C(=O)O[C@@H](CO)C[C@H](O)[C@@H]4C[C@H](C)[C@H](C/C=C\C=C\[C@H](C)C[C@H](C2)O3)O4)O[C@@H](C)[C@H](O)[C@H]1O | 47.4% | 66.1% | 56.7% | 52.2% | 40.3% | 35% | 19.2% | 61.8% | 59.7% | 76.1%
10 | CN1C2CCC1[C@@H](COC(=O)c1ccccc1)[C@@H](O)C2 (stereo not given in full) | 111% | 91.3% | 83.5% | 102% | 103% | 99.7% | 112% | 96% | 103% | 128%
11 | Oc1ccccc1C=NCCN=Cc1ccccc1O | 104% | 108% | 97.6% | 98% | 91.6% | 95.1% | 99.5% | 98.8% | 95.6% | 103%
12 | OCCN=Cc1c[nH]c2ccccc12 | 105% | 102% | 75% | 101% | 103% | 90.5% | 103% | 90.9% | 95.2% | 111%
